Hits are enriched below; roughly 18% of the tested compounds scored in any of these assays.
TDP1 block: qHTS Assay for Inhibitors of Tyrosyl-DNA Phosphodiesterase (TDP1). Tyrosyl-DNA phosphodiesterase 1 (Homo sapiens), Q9NUW8. recombinant TDP1, AlphaScreen DNA substrate cleavage. Potency, µM (top dose mostly 130 µM), usual class: inhibitors. 350,000 tested, 0.28% active; further: nearly all actives have a fitted effect of over 40% in size
Target sequence (Q9NUW8 whole entry, looked up): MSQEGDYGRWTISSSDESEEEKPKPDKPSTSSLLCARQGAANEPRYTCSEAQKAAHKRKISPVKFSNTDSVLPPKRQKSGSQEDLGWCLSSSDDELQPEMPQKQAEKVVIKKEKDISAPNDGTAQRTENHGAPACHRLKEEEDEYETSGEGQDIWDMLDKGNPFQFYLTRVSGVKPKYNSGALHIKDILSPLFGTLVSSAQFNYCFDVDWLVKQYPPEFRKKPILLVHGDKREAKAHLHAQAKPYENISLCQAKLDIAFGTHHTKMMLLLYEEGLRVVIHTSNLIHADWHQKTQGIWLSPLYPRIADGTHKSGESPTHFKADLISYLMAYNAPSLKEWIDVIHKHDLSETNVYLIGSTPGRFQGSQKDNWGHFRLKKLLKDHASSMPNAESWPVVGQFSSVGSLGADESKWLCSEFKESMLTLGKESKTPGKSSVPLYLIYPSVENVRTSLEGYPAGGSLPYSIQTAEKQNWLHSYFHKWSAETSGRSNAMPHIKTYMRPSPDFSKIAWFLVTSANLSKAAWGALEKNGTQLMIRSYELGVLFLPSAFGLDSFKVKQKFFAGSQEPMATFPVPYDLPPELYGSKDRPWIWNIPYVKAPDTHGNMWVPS
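Tdp1 1 nM final; 15 min RT w/ cpd; substrate 15 nM, 5 min; beads 10 ug/ml, 10 min; AlphaScreen read. Neg ctrl: no enzyme.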
IL-1B inflam inh: qHTS for Inhibitors of Inflammasome Signaling: IL-1-beta AlphaLISA Primary Screen. THP-1 LPS/ATP IL-1B secretion, AlphaLISA, 16 h; stronger effect = lower value. activity change, % at 57.5 µM. 360,000 tested, 4.7% active. AID 743279, 2014; in the data active means activity change below about -50%; inconclusive means mostly about -30% to -49%
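THP-1 cells pretreated 1 hr with compounds (up to 57.5 uM final), then stimulated with LPS (250 ng/mL final) plus ATP (1.25 mM final); secreted IL-1B measured by AlphaLISA after 16 hr, decreased signal indicating inhibition.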
TDP1 cell CPT: qHTS for Inhibitors of human tyrosyl-DNA phosphodiesterase 1 (TDP1): qHTS in cells in presence of CPT. Potency, µM (titrated, usually from 46.2 µM), hits mostly inhibitors. 420,000 tested, 12% active. chicken DT40 Tdp1-/-;hTDP1 cells + 20 nM CPT, ATP luminescence, 48 h; further: nearly all actives have a fitted effect of over 55% in size
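Chicken DT40 Tdp1-/- cells stably complemented with human TDP1 were seeded at 400 cells/well in medium containing 20 nM camptothecin, exposed to pin-transferred compounds, and grown at 37 °C for at least 48 hr. Viability was read as ATP luminescence.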
Six1-Eya2 inh: qHTS Assay for Inhibitors of the Six1/Eya2 Interaction; 360,000 tested, 0.56% active; activity change, % (no concentration beside the values); AlphaScreen GST-Six1/His-Eya2 binding, biochemical; stronger effect = lower value; Homeobox protein SIX1 (Homo sapiens) + Protein phosphatase EYA2 (Homo sapiens), …; in the data active means activity change below about -65%; inconclusive means mostly about -30% to -63%
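GST-Six1 + His-Eya2 (5X stock: 250/500 nM); Tris pH 8.0, 300 mM NaCl, 0.05% BSA, 0.02% Tween 20; GSH donor/Ni acceptor beads; 1 h 37 °C dark; AlphaScreen readout.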
CtBP-E1A blk: qHTS Assay for Inhibitors of the CtBP/E1A Interaction | CtBP / adenovirus E1A interaction (AlphaScreen) | AlphaScreen GST-E1A/His-CtBP binding, 1536-well; stronger effect = lower value | activity change, % (no concentration beside the values) | 340,000 tested, 0.49% active | AID 651724, 2012; in the data active means activity change below about -65%; inconclusive means mostly about -30% to -63%
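AlphaScreen with 125 nM GST-E1A and 125 nM His-CtBP (5X stocks) in Tris pH 8.0, 300 mM NaCl, BSA, Tween 20, TCEP. Compounds preincubated 2 h at 37 deg C, then glutathione donor/nickel acceptor beads added for 1 h at 37 deg C in dark.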
TDP1 cell noCPT: qHTS for Inhibitors of human tyrosyl-DNA phosphodiesterase 1 (TDP1): qHTS in cells in absence of CPT | AID 686978, 2013 | DT40 Tdp1-/- hTDP1 cells, no CPT, ATP luminescence, 48 h | Potency, µM (series often up to 46.2 µM), usual class: inhibitors | 420,000 tested, 15% active; further: nearly all actives have a fitted effect of over 55% in size
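Seeded 400 DT40-hTDP1 cells/well (vehicle DMSO, no 20 nM CPT); pinned compounds; ≥48 hr at 37 °C; CellTiter-Glo luminescence as viability measure.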
Of the large screens only hits and unclear results are named; the others gave an inactive call. Unless noted, the call rests on the fitted dose curve; in most records, active means well fitted curve in the direction sought with a large enough effect; inconclusive means small, poorly fitted or top-dose-only effect, or another doubt; inactive means no such curve, though single readings can be large; an effect the other way counts as inactive or inconclusive.

Cc1ccccc1CN1C(=O)CN(S(C)(=O)=O)CC1(C)C(=O)NC(C)C (stereo unspecified)	IL-1B inflam inh inconclusive (no result: TDP1 block)
CS(=O)(=O)N1CCCCC1c1cc(C(=O)NCc2ccc(F)cc2)no1 (stereo unspecified)	none (no result: TDP1 block)
CCOC(=O)C1CCCN(S(=O)(=O)c2c(C)noc2C)C1 (stereo unspecified)	none
CC(C)c1ccccc1OCC(=O)Nc1cc(S(=O)(=O)N2CCOCC2)ccc1N1CCCC1	IL-1B inflam inh -56, TDP1 cell CPT inconclusive, TDP1 cell noCPT 15µM (no result: TDP1 block)
CCOc1cc2[nH]c(=O)n(Cc3ccc(C(=O)NCCCN4CCC(C)CC4)cc3)c(=O)c2cc1OCC	TDP1 cell CPT inconclusive, TDP1 cell noCPT 23µM
COc1cc(-c2c(CCO)sc3ccccc23)cc(OC)c1OC	TDP1 cell CPT 6.5µM, TDP1 cell noCPT 6.5µM (no result: TDP1 block)
CC1(C)CCCN(C(=O)c2coc(=O)c(Br)c2)C1	TDP1 block 6.3µM, TDP1 cell CPT 0.92µM, Six1-Eya2 inh inconclusive, TDP1 cell noCPT 0.82µM
COc1cc(C(=O)NCC(c2cccnc2)N2CCN(C)CC2)cc(OC)c1OC (stereo unspecified)	none
Cc1ccc(Cc2cnc(NC(=O)/C(C#N)=C/c3ccc(-c4ccc([N+](=O)[O-])cc4)o3)s2)cc1	TDP1 cell noCPT inconclusive
CCC(=O)N1CCN(c2ccccc2NC(=O)COc2ccc(C(C)C)cc2)CC1	TDP1 cell CPT inconclusive, TDP1 cell noCPT 16µM
CCN(CC)S(=O)(=O)c1cccc(C(=O)Nc2ccc3c(c2)OCO3)c1	TDP1 cell CPT inconclusive, CtBP-E1A blk inconclusive, TDP1 cell noCPT inconclusive
Cc1cccc(N2CCN(C(c3ccccc3)c3nnc(-c4ccccc4F)o3)CC2)c1C (stereo unspecified)	TDP1 cell CPT 15µM, TDP1 cell noCPT 23µM (no result: IL-1B inflam inh, Six1-Eya2 inh, CtBP-E1A blk)
Cc1nnc(N/N=C/c2cccc(OCc3ccc(Cl)c(Cl)c3)c2)n1N	IL-1B inflam inh -84, TDP1 cell CPT inconclusive, TDP1 cell noCPT inconclusive
CCOc1cc(CNn2cn[nH]c2=S)cc(Cl)c1OCc1ccccc1F	TDP1 cell CPT inconclusive, TDP1 cell noCPT 15µM
Cc1cc(NC(=O)c2ccc(F)cc2F)n(-c2nc3ccccc3[nH]2)n1	TDP1 cell CPT inconclusive
Cc1cc(Br)cc(C)c1NC(=S)NC(=O)CC(C)C	TDP1 cell CPT inconclusive, TDP1 cell noCPT inconclusive
O=C(Nc1cccc([N+](=O)[O-])c1)C1C2CCCCC21 (stereo unspecified)	TDP1 cell CPT inconclusive, TDP1 cell noCPT inconclusive (no result: TDP1 block, CtBP-E1A blk)
CCOC(=O)c1cc(-c2cccnc2)nn1-c1ccccc1	IL-1B inflam inh -97.9, TDP1 cell noCPT inconclusive
CCOC(=O)C1(Cc2cccc(OC)c2)CCN(Cc2cccc3cnccc23)CC1	TDP1 cell CPT 18µM, TDP1 cell noCPT inconclusive
COc1cc2c3c(cccc3c1)C(=O)N(CCN1CCCC1)C2=O	TDP1 cell CPT 0.0366µM, TDP1 cell noCPT 0.103µM (no result: TDP1 block)
CN(C)CC(C)(O)c1ccc2c(c1)CN(Cc1cccn1-c1cccnc1)CCO2 (stereo unspecified)	none (no result: TDP1 block, IL-1B inflam inh, Six1-Eya2 inh, CtBP-E1A blk)
CCCSCCCNC(=O)c1ccc(C)c(NC(=O)c2nsc3ccccc23)c1	TDP1 cell CPT inconclusive, TDP1 cell noCPT inconclusive (no result: IL-1B inflam inh, Six1-Eya2 inh, CtBP-E1A blk)
Cn1cccc1/C=N/N1CCN(Cc2ccccc2)CC1	none (no result: CtBP-E1A blk)
Cc1ccc(C)c(N2CCN(C(=O)CCc3nc(-c4ccccc4F)no3)CC2)c1	TDP1 cell CPT inconclusive, TDP1 cell noCPT inconclusive
CC(=O)NCCC(=O)Nc1cc(S(=O)(=O)N2CCCCC2)ccc1N1CCCCC1	TDP1 cell CPT inconclusive, TDP1 cell noCPT 23µM (no result: CtBP-E1A blk)
Cc1ccc(N2CC(NC(=O)c3ccco3)CC2=O)cc1C (stereo unspecified)	none (no result: IL-1B inflam inh, Six1-Eya2 inh, CtBP-E1A blk)
CN(C)CCNC(=O)c1cccc2nc3c(ccc4ccccc43)nc12	IL-1B inflam inh -101, TDP1 cell CPT 5.8µM, Six1-Eya2 inh inconclusive, CtBP-E1A blk inconclusive, TDP1 cell noCPT 4.6µM (no result: TDP1 block)
CN1CCN(C(=O)c2cc3c(c(-c4cccc(-c5cccnc5)c4)n2)[C@@H](CCO)N(C(=O)CC2CC2)C3)CC1	none (no result: TDP1 block)
CCOc1ccccc1NC(=O)Cn1ccn(-c2ccccc2)c(=O)c1=O	none (no result: IL-1B inflam inh, Six1-Eya2 inh, CtBP-E1A blk)
CC(=O)/C=C/c1ccc(C)o1	TDP1 cell CPT 16µM, TDP1 cell noCPT inconclusive
Cn1c(=O)oc2cc(S(=O)(=O)N3CCCC(C(=O)Nc4ccc(Br)cc4F)C3)ccc21 (stereo unspecified)	none (no result: IL-1B inflam inh, Six1-Eya2 inh, CtBP-E1A blk)
O=S(=O)(NC1C2CC3CC(C2)CC1C3)c1ccc(F)cc1 (stereo unspecified)	none
O=C(CSc1nncs1)NCc1ccc2c(c1)OCO2	none
CC1CCCCN1C(=O)CN1CCC(c2nc3ccc(Cl)cc3[nH]2)CC1 (stereo unspecified)	TDP1 cell CPT inconclusive, TDP1 cell noCPT 23.1µM (no result: CtBP-E1A blk)
Cn1nc(-c2ccc(OCC(=O)NCC3CCCO3)cc2)c2ccccc2c1=O (stereo unspecified)	TDP1 cell CPT 18µM, TDP1 cell noCPT 12µM
COc1ccc(-c2nc(CSCC(=O)NCc3ccc4c(c3)OCO4)c(C)o2)cc1	none
O=C1[C@@H]2[C@@H](CN3CN(c4ccccc4)N=C(c4ccccc4)[C@@]23c2ccccc2)C(=O)N1c1ccccc1	TDP1 cell CPT 5.8µM, TDP1 cell noCPT 13µM (no result: TDP1 block)
c1ccc(NN=C(c2ccccc2)c2cccs2)cc1	TDP1 cell noCPT 21µM (no result: TDP1 block)
O=C(c1coc(=O)c(Br)c1)N1CCCc2ccccc21	TDP1 cell CPT 1.8µM, Six1-Eya2 inh inconclusive, TDP1 cell noCPT 2.6µM (no result: TDP1 block)
O=C(NCC1CCCO1)C1CCN(S(=O)(=O)c2ccccc2)CC1 (stereo unspecified)	none
CC(C)(C)N1CSC(=S)N(Cc2ccccc2)C1	TDP1 cell CPT 5.2µM, TDP1 cell noCPT 4.6µM
Cc1ccc(N2C(=O)C3C4C=CC(CNC(=S)Nc5ccc(F)cc5)(O4)C3C2=O)cc1 (stereo unspecified)	TDP1 cell CPT inconclusive, TDP1 cell noCPT 18.4µM
COc1ccc(Br)cc1CN(C)CC(=O)NCCc1ccc(S(N)(=O)=O)cc1	TDP1 cell noCPT inconclusive (no result: TDP1 block)
COc1ccc(/C=C(\C#N)C(=O)OCC(=O)NCc2ccccc2OC)cc1	none (no result: TDP1 block)

Screening results deposited in PubChem BioAssay by National Center for Advancing Translational Sciences (NCATS).
